These molecules were tested on Schistosoma mansoni schistosomula (LE) (assay: XTT viability relative to DMSO control; higher = more viable (less active)). Details: 72 h; 10 µM.
Protocol: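 XTT/PMS was then added for a further 24 h (72 h total) and A450 was read. % viability = (sample - heat-killed control)/(DMSO control - heat-killed control) x 100, from duplicate wells in two independent experiments.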

Structure (SMILES) | XTT viability
CC(=O)Nc1ccc(-c2noc(CC3CCCN(Cc4cccc(F)c4C)C3)n2)cc1 (stereo not given) | 117%
O=C(CN1CCOCC1)Nc1ccc2ncnc(Nc3ccc(OCc4cccc(F)c4)c(Cl)c3)c2c1 | 125%
CC(C)(C)n1nc(-c2ccccc2)c2c(N)ncnc21 | 106%
COc1ccc(Nc2ccccc2NC(=O)c2ccc(O)nc2)cc1 | 176%
CCC(C)NC(=O)c1ccc(NC(=O)C2(c3ccccc3)CCCC2)cc1 (stereo not given) | 90.6%
COc1ccc(C2CC(c3cccs3)=NN2C(=O)c2ccco2)cc1OC (stereo not given) | 65.7%
CCOc1ccc2cc(-c3nn(C(C)(C)C)c(N)c3C(N)=O)cnc2c1 | 75.2%
Clc1ccc(CN2CCN(C3=NCCN3)CC2)cc1Cl | 81.9%
COc1ccc2nc(C)cc(OCC(=O)Nc3ccccc3OC)c2c1 | 108%
Brc1cncc(-c2cc(NCCCn3ccnc3)nc(-c3ccccc3)n2)c1 | 12.9%
CCCCc1ccc(C(=O)Nc2nccc3ccccc23)nc1 | 94.2%
Cc1noc(C)c1C(=O)N1CCCC(c2[nH]c3c(C)cccc3c2-c2ccncc2)C1 (stereo not given) | 67.5%
CS(=O)(=O)c1cccc(-c2cnc3[nH]cc(-c4ccc(CCC(=O)O)cc4)c3c2)c1 | 86.9%
N=C(N)Nc1ccc(-c2ccc(-c3ccc(N=C(N)N)c(Cl)c3)o2)cc1Cl | 89.7%
Cc1nn2c(=O)c3c([nH]c2c1-c1ccc(Cl)cc1)CCCC3 | 101%
O=C(NCc1cc(Cl)cc(Cl)c1)c1c(C(F)(F)F)nc2ccccn12 | 93.7%
Cc1ccccc1CN1CCC(O)(c2ccc(Cl)c(C(F)(F)F)c2)CC1 | 71.1%
COC(=O)c1c(NC(=O)c2c(F)c(F)c(F)c(F)c2F)sc2c1CCCCC2 | 0.615%
O=C(NC1CC1)c1ccc(CSCc2ccccc2Cl)o1 | 114%
COc1ccc(-c2cnc3cnc(-c4cccc(OC(C)C)c4)cn23)cc1 | 39%

Structure (SMILES) | XTT viability
c1ccc(-c2[nH]c3ccccc3c2C(c2ccccn2)N2CCCC2)cc1 (stereo not given) | -3.4%
c1cncc(NCc2ccc(-c3cc4ccncc4cc3OC3CCNCC3)s2)c1 | 14.8%
N=C(N)Nc1ccc(-c2ccc(-c3ccc(NC(=N)N)cc3Cl)o2)c(Cl)c1 | 61.7%
CC(C)(C)C(=O)N(CCCCCCN1C[C@H](O)[C@@H](O)[C@H](O)[C@H]1CO)C1CCCCCC1 | 122%
CC[C@@H]([C@H](C)O)n1ncn(-c2ccc(N3CCN(c4ccc(OC[C@@H]5CO[C@@](Cn6cncn6)(c6ccc(F)cc6F)C5)cc4)CC3)cc2)c1=O | 88.8%
CS(=O)(=O)Cc1nc2ccccc2oc1=O | 355%
O=C(OCc1ccccc1)N1CCC(c2cc(-c3ccncc3)c(-c3ccc(F)cc3)[nH]2)CC1 | 124%
c1ccc(Oc2ccc(-c3cncc(-c4ccc5[nH]ccc5c4)n3)cc2)cc1 | 3.06%
N#Cc1ccc(-c2cnc(N)c(-c3ccc(C(N)=O)cc3)n2)cc1 | 113%
Cc1ncc(-c2ccnc(Nc3ccc(S(C)(=O)=O)cc3)n2)n1C(C)C | 66.9%
CC(C)N=c1cc2n(-c3ccc(Cl)cc3)c3ccccc3nc-2cc1Nc1ccc(Cl)cc1 | 16.6%
CC(C)(C(=O)Nc1ccc(F)cc1)n1cc(-c2ccccc2F)cn1 | 128%
O=C(c1ccc(NCCO)cc1)C1C[C@H]1c1ccc(Cl)cc1 (stereo not given in full) | 93.3%
O[C@@H](c1cc(C(F)(F)F)nc2c(C(F)(F)F)cccc12)[C@H]1CCCCN1 | -0.139%
O=C(Nc1cnc2ccccc2c1)c1cccc(-n2cnnn2)c1 | 85.7%
Cc1cccc(-c2nc(Nc3ccncn3)c3sccc3n2)n1 | 39.9%
N=C(N)c1ccc(-c2cc(-c3ccccc3)on2)cc1 | 91.6%
CC(C)(C)c1cc(C(=O)N2CCN(c3nccnc3C#N)CC2)n(Cc2ccccc2)n1 | 120%
CC(C(=O)Nc1ccc2oc(-c3ccncc3)nc2c1)c1ccccc1 (stereo not given) | 89.9%
COc1cccc(-c2nc3c(N4CCCC4)cccc3n2CC2CCCN2)n1 (stereo not given) | 158%

Reference: the supplement of paper PMC6805474
